# p53null 32C kill – qHTS Screen for Compounds that Selectively Target Cancer Cells with p53 Mutations: Cytotoxicity of p53 Null Cells at the Permissive Temperature | Potency, µM (doses to about 46.1 µM), usual class: cytotoxic | H1299-neo p53 null cells, ATP luminescence, 24 h, 32C | 55,000 tested, 0.62% active; note: nearly all actives have a fitted effect of over 55% in size
#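 Cells lacking p53 (H1299-neo) are plated at 600 per well and allowed to settle overnight at 37C. Test compounds (up to 46 uM) are added and held 24 hours at 32C, then ATP is quantified by luminescence.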
# PMP22 txn prim – Cell-based coincidence reporter assay to measure PMP22 gene transcription in S16 Pmp22-F2sN cells - Primary screen; S16 Pmp22-F2sN Schwann cells, FLuc/NLuc coincidence luminescence, 24 h; Potency, µM (titrated, usually from 57.5 µM), usual class: inhibitors; 43,000 tested, 2% active; AID 1508649, 2021; active = clear falling dose curves in both reporters; inconclusive = both reporters move, but less clearly or upward; inactive = either reporter flat; the % is the NLuc reporter signal
#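 qHTS, 1536-well. Cells seeded, compounds added by pin tool, 24 h 37C. Nano-Glo reagent 1 (lysis/FLuc), 10 min RT, read; Stop&Glo, 10 min RT, read NLuc.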
# S16 viability – Cell viability qHTS assay in S16 Pmp22-F2sN cells. Potency, µM (series often up to 57.5 µM), most hits filed as cytotoxic. 43,000 tested, 0.48% active. S16 Pmp22-F2sN Schwann cells (luciferase reporters placed in the Pmp22 gene) viability, CellTiter-Glo, 24 h; note: nearly all actives have a fitted effect of over 65% in size
#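 CellTiter-Glo counter-screen, qHTS, 1536-well. Cells: S16(c9) Pmp22-F2sN, 500-1,000/well in DMEM + 10% FBS. Cpd 23 nL pin transfer, 24 h, 37C/5% CO2. Read: luminescence, CCD imager.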
# p53null 39C kill – qHTS Screen for Compounds that Selectively Target Cancer Cells with p53 Mutations: Cytotoxicity of p53 Null Cells at the Nonpermissive Temperature; H1299 p53-null (neo) cells, 39C, ATPlite viability, 24 h; Potency, µM (top dose mostly 46.1 µM), usual class: cytotoxic; 55,000 tested, 0.97% active; note: nearly all actives have a fitted effect of over 50% in size
#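 Luminescent ATP signal reported cell survival after H1299 lines (neo, p53 null; or p53 A138V) received up to 46 uM compound and 24 hr incubation at 39C.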
# pS6 MEF inh – Acumen qHTS Assay for Inhibitors of the mTORC1 Signaling Pathway in MEF (Tsc2-/-, p53-/-) Cells: Sytravon; Tsc2-/- p53-/- MEF, phospho-rpS6 immunofluorescence/PI, 24 h; 44,000 tested, 0.78% active; Potency, µM (highest dose often 38.3 µM), hits mostly inhibitors; AID 493208, 2011; note: nearly all actives have a fitted effect of over 50% in size
#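 Cell-based qHTS: Tsc2-/- p53-/- MEF, 24 h cpd, 37 °C; fix/perm, anti-phospho-S6 Alexa-488 + PI; Acumen 488 nm scan; pS6/PI ratio, % positive cells; rapamycin 7.5 nM = inhibition ref; PI count = viability.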
# GALC G270D up – A Novel Cell-Based Assay to Identify Small Molecules for B -Galactocerebrosidase | 145M-Twi-hGALC-G270D cells, HMU-beta-Gal fluorescence, 48 h | Potency, µM (top dose mostly 57.5 µM), usual class: activators | 45,000 tested, 0.1% active | AID 1159614, 2016; note: nearly all actives have a fitted effect of over 65% in size
# Target sequence (P54803 whole entry G286D): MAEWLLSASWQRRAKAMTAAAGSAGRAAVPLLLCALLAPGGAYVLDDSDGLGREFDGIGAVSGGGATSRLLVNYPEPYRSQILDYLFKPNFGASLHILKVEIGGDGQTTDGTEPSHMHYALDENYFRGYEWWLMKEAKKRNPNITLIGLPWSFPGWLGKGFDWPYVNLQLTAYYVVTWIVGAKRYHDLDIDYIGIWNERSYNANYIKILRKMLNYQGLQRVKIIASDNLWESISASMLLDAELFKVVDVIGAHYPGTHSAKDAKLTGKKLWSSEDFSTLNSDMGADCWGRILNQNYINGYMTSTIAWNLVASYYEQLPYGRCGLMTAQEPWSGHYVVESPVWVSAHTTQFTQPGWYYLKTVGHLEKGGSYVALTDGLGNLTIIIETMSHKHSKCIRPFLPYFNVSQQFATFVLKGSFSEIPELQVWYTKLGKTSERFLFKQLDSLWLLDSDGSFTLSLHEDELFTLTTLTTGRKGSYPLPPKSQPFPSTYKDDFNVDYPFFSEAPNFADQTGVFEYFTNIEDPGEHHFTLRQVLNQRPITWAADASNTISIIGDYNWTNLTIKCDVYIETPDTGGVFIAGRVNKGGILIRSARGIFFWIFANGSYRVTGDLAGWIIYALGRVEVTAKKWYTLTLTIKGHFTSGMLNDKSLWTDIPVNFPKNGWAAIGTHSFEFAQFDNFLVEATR
#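 qHTS, 1536-well; 145M-Twi-hGALC-G270D cells (WT line also made) in DMEM/F12 + 10% FBS; compound incubation on live cells; HMU-β-gal 0.1 mM final, pH 5.2, NaTC; carbonate stop; fluorescence increase = enhanced residual activity.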
# NLuc saturating – Biochemical NLuc saturation counterscreen for small molecule modulators of PMP22 gene expression - Nano-Glo assay. shares compounds with PMP22 txn prim. 690 tested, 4% active. Secreted NLuc enzyme (filtered S16 cell medium), Nano-Glo luminescence. Potency, µM (titrated, usually from 57.5 µM), actives largely listed as inhibitors
# NLuc Km counter – Biochemical coelenterazine-based NLuc counterscreen for small molecule modulators of PMP22 gene expression - Km assay; shares compounds with PMP22 txn prim; secreted NLuc enzyme, coelenterazine luminescence, Km conditions; Potency, µM (doses to about 57.5 µM), actives largely listed as inhibitors; 690 tested, 5% active; AID 1508639, 2021
# FLuc counter – Biochemical FLuc counterscreen for small molecule modulators of PMP22 gene expression | shares compounds with PMP22 txn prim | purified P. pyralis FLuc, luminescence, 10 min | Potency, µM (series often up to 57.5 µM), usual class: inhibitors | 690 tested, under 10 active | AID 1508640, 2021
# S16 viab conf – Cell viability qHTS assay in S16 Pmp22-F2sN cells - Confirmatory screen. 690 tested, 7% active. Potency, µM (top dose mostly 57.5 µM), usual class: cytotoxic. shares compounds with PMP22 txn prim. S16 Schwann cells viability, CellTiter-Glo ATP luminescence, 24 h
# PMP22 txn cnf – Cell-based coincidence reporter assay to measure PMP22 gene transcription in S16 Pmp22-F2sN cells - Confirmatory screen; shares compounds with PMP22 txn prim; Potency, µM (doses to about 57.5 µM), actives largely listed as inhibitors; S16 Schwann cells Pmp22-F2sN, dual luciferase, 24 h; 690 tested, 22% active; active = clear falling dose curves in both reporters; inconclusive = both reporters move, but less clearly or upward; inactive = either reporter flat; the % is the FLuc reporter signal
# PMP22 HiBiT cnf – Cell-based HiBiT reporter assay to measure PMP22 protein expression in S16 Pmp22-HiBiT cells - Confirmatory screen; shares compounds with PMP22 txn prim; S16 Schwann cells Pmp22-HiBiT, luminescence, 48 h; Potency, µM (titrated, usually from 27.9 µM), usual class: inhibitors; 95 tested, under 10 active
# Numbers stand for hits; 0 = inactive; ? = inconclusive; - = not tested or not shown; [ ] = dose if it differs, or a comment. Sampled rows, rich in hits. Any-hit rate of the full collection: about 3%. Unless noted, calls come from the whole dose curve; as a rule, active = well fitted curve in the direction sought with a large enough effect; inconclusive = small, poorly fitted or top-dose-only effect, or another doubt; inactive = no such curve, though single readings can be large; an effect the other way counts as inactive or inconclusive.
SMILES,p53null 32C kill,PMP22 txn prim,S16 viability,p53null 39C kill,pS6 MEF inh,GALC G270D up,NLuc saturating,NLuc Km counter,FLuc counter,S16 viab conf,PMP22 txn cnf,others
CCSc1ncc(Cl)c(C(=O)Nc2sc3c(c2C(=O)NC)CCCC3)n1,0,0,0,0,0,0,-,-,-,-,-,
Fc1ccc(-c2csc(/C=C/c3ccc4c(c3)OCO4)n2)cc1,0,-,-,-,-,-,-,-,-,-,-,
COc1ccc(-c2nc3c(C#N)c[nH]n3c2NC2CCCC2)cc1,0,15µM,22.4µM,0,0,0,?,?,0,0,?,
Cc1cccc(C)c1NC(=O)CSc1nc(-c2ccco2)cc(C(F)(F)F)n1,0,-,-,0,-,-,-,-,-,-,-,
COc1ccc(Nc2c3c(nc4ccccc24)CCC3)cc1Cl,0,10µM,?,?,?,0,0,0,0,0,?,
CCOC(=O)c1ccc(NC(=O)CCc2nc3cccnc3n2Cc2cccs2)cc1,0,0,0,0,0,0,-,-,-,-,-,
O=C1CC(c2ccccc2)Cc2[nH]c(=O)c(-c3nc(-c4ccc(F)cc4)cs3)cc21 (stereo not drawn),0,3.4µM,0,0,?,0,?,?,0,0,?,
Cc1ccc(-c2noc(-c3ccccc3NC(=O)C3CC(=O)N(c4cccc(C)c4)C3)n2)cc1 (stereo not drawn),0,0,0,0,?,0,-,-,-,-,-,
O=C(Nc1cc(F)ccc1F)C1CCN(c2nc3ccccc3n3cccc23)CC1,0,?,0,?,?,0,-,-,-,-,-,
CCOc1cc(C2C(C(=O)OC)=C(C)NC3=C2C(=O)c2ccccc23)cc(Br)c1OCC (stereo not drawn),0,?,?,0,?,0,-,-,-,-,-,
COc1ccc(Cn2c(SCC(=O)N(C)Cc3ccccc3)nc3ccccc32)cc1,0,20µM,0,0,0,0,?,?,?,0,0,

# Screens (PubChem BioAssay)
